# Experiments:
# Settings in all cases: concentration: 1 μM, replicates: in singlicate; n = 1
# PIK3CD = system: PIK3CD
# PIK3CG = system: PIK3CG
# PIK4CB = system: T1, PIK4CB
# T1 construct: gene PI4KB
# PIKFYVE = system: PIKFYVE
# PIM1 = system: PIM1
# PIM2 = system: PIM2
# PIM3 = system: PIM3
# PIP5K1A = system: PIP5K1A
# PIP5K1C = system: PIP5K1C
# PIP5K2B = system: PIP5K2B
# 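Note: KINOMEscan kinase panel screen.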
Structure (SMILES),%Inh (PIK3CD) [%],%Inh (PIK3CG) [%],%Inh (PIK4CB) [%],%Inh (PIKFYVE) [%],%Inh (PIM1) [%],%Inh (PIM2) [%],%Inh (PIM3) [%],%Inh (PIP5K1A) [%],%Inh (PIP5K1C) [%],%Inh (PIP5K2B) [%]
Cl.c1ccc(Cn2ccc3cc(Nc4ncnc5ccccc45)ccc32)cc1 [GW275568],0,21,24,0,27,1,23,0,34,6
COc1cc2ncnc(Nc3ccc(OCc4ccccc4Br)c(Cl)c3)c2cc1OC.Cl [GI261590],0,0,0,28,0,0,15,34,56,11
CNc1nccc(-c2c(-c3ccc(F)cc3)ncn2CCCN2CCOCC2)n1 [SB-222516],0,0,20,0,0,0,81,6,17,0
c1ccc(-c2ccc3c(-c4ccnc(Nc5ccc6c(c5)OCCO6)n4)cnn3n2)cc1 [GW818941],0,0,0,0,9,0,17,0,0,1
Oc1ccc2ncnc(Nc3ccc(OCc4ccccc4)cc3)c2c1 [GI262866],5,0,1,0,0,0,33,0,19,19
O=C(NCCCN1CCCC1=O)c1cnc(NCc2cc(Cl)ccc2Cl)nc1NC1CCNCC1,0,7,0,30,0,0,4,0,12,0
CCCc1ccc(S(=O)(=O)NC2CCN(c3ccnc(Nc4ccc(OC)cc4)n3)C2)cc1 (stereo not drawn) [GSK1379737],0,0,0,0,0,0,0,52,56,22
Cc1ccc(C)c(NC(=O)NCCNc2ccnc(Nc3ccc(F)cc3)n2)c1 [GSK1379878],0,0,0,0,0,0,0,41,48,15
CC(C)(C)c1ccc(-n2cnc3c(N)ncnc32)cc1 [SKF-97263],28,100,30,0,9,0,0,0,0,2
CSc1nn2c(=O)cc(N3CCOCC3)nc2n1Cc1cccc(Cl)c1Cl [GSK2347225],85,56,0,37,8,0,0,0,27,4
Cl.Cn1ccc(-c2cccc(Nc3ccnc4cc(-c5nccs5)ccc34)c2)n1 [GW525701],0,0,0,30,12,0,0,48,36,14
COc1ccc(-c2oc3ncnc(N)c3c2-c2ccc(OC)cc2)cc1 [SB-589132],4,10,10,23,0,0,0,48,54,11
Cc1ccc(O)cc1Nc1cc(C(F)(F)F)nc2ccc(-c3ccncc3)cc12 [GW630823],0,0,0,0,4,3,11,0,0,0
COc1ccc(Nc2nccc(N3CCC(NC(=O)Nc4ccc5c(c4)OCO5)C3)n2)cc1 (stereo not drawn) [GSK1379745],5,0,14,14,9,0,0,11,51,40
Fc1cccc(COc2ccc(Nc3ncnc4cc[nH]c34)cc2Cl)c1,17,9,12,0,26,13,34,0,0,16
Nc1nc(-c2ccc3c(N)n[nH]c3c2)cc(N2CCC[C@@H](C(=O)Nc3ccccc3)C2)n1.O=C(O)C(F)(F)F.O=C(O)C(F)(F)F [GSK2288359],31,13,6,4,20,0,5,0,30,8
OCCOCCn1ccc2ncnc(Nc3ccc(Oc4cccc(Cl)c4)c(Cl)c3)c21,0,0,0,25,2,0,5,0,34,0

Structure (SMILES),%Inh (PIK3CD) [%],%Inh (PIK3CG) [%],%Inh (PIK4CB) [%],%Inh (PIKFYVE) [%],%Inh (PIM1) [%],%Inh (PIM2) [%],%Inh (PIM3) [%],%Inh (PIP5K1A) [%],%Inh (PIP5K1C) [%],%Inh (PIP5K2B) [%]
O=C(Nc1ccccc1F)NC1CCN(c2ccnc(Nc3ccc(F)cc3)n2)C1 (stereo not drawn) [GSK1379722],0,0,100,0,0,0,0,0,45,14
CSc1ccc(NC2=C(c3ccccc3Cl)C(=O)NC2=O)cc1 [SB-342411],0,0,0,0,0,0,0,0,33,0
COc1ccc(Nc2nccc(N3CCC(NC(=O)c4cccc(NC(C)=O)c4)C3)n2)cc1 (stereo not drawn) [GSK1379732],0,0,0,0,0,0,0,49,70,12
COC(=O)c1cccc(NC(=O)NCCNc2ccnc(Nc3ccc(F)cc3)n2)c1 [GSK1379883],0,8,0,1,0,0,0,34,56,5
C[C@H]1CC[C@@H](C(=O)Nc2ccccc2)CN1c1cc(-c2ccc3c(N)n[nH]c3c2)nc(N)n1 [GSK2283293],0,0,0,0,13,0,0,0,19,24
COc1ccc(NC(=O)c2ccc(-c3cc(-c4nnc(C)o4)ccc3C)cc2)cc1 [GW595885],0,0,0,13,0,0,0,7,1,10
CCc1nc(-c2cccc(C)c2)c(-c2ccnc(NC(=O)c3ccccc3)c2)s1,44,0,62,1,0,0,0,15,0,64
Fc1cccc(COc2ccc(Nc3ncnc4sc(-c5ccc[nH]5)cc34)cc2Cl)c1 [GW707818],0,0,0,0,20,0,14,29,46,0
Cn1ccc2ncnc(Oc3ccc(NC(=O)Nc4cccnc4)c(Cl)c3)c21,8,7,0,0,1,0,0,0,1,35
Cl.Cl.c1ccc(-c2cc3ccncc3cc2OC2CCNCC2)cc1 [GSK1122999],30,3,0,0,25,0,39,0,25,10
O=c1cc(N2CCOCC2)nc2n(Cc3cccc(Cl)c3)ccn12 [GSK2296823],68,0,2,0,0,0,0,0,8,11
NC(=O)c1sc(-n2cnc3ccccc32)cc1OCc1ccccc1F [GSK1024306],39,0,0,20,21,0,0,0,53,0
CC(C)N1CCC(n2cnc(-c3ccc(F)cc3)c2-c2ccnc(N)n2)CC1 [SB-223132],0,7,0,10,29,22,10,54,49,0
Cc1ccc(NC(=O)c2cccc(C#N)c2)cc1-c1ccc(C(=O)Nc2ccncc2)cc1 [GSK1398463],1,0,11,0,9,0,0,0,38,23
Cc1cc(N2CCC(NS(=O)(=O)c3ccc(F)cc3)CC2)nc(Nc2cccc(C#N)c2)n1.O=C(O)C(F)(F)F [GSK1653537],0,15,10,0,25,9,0,0,0,6
FC(F)(F)c1ccc(-c2nn3ncccc3c2-c2ccnc(Nc3cccc(C(F)(F)F)c3)n2)cc1 [GW828205],0,0,0,0,12,17,32,53,0,0

# Source: publication PMC5540273 (PLoS ONE, 2017)
